Experimental data: PubChem BioAssay (EPA / NIEHS)
Results filed as inconclusive are left out. Active and inactive are the calls of the source. Rule for the calls: active = hit-call score of the fitted dose curve at least 0.9, where 1 is the maximum; inconclusive = response in the unintended direction; inactive = score below 0.9.

Target: human Matrix Metalloproteinase-2 (MMP2), MMP2 (gene 4313) (UniProt P08253)
Assay: NVS_ENZ_hMMP2: NovaScreen (NVS) Enzymatic Assay for human Matrix Metalloproteinase-2 (MMP2) (AID 2283184)
Protocol: NVS_ENZ_hMMP2 is a biochemical, single-readout assay that uses extracted gene-proteins in a cell-free assay. Measurements were taken 1 hour after chemical dosing in a 96-well plate.NVS_ENZ_hMMP2 is one of one assay component(s) measured or calculated from the NVS_ENZ_hMMP2 assay. It is designed to make measurements of enzyme activity, a form of enzyme reporter, as detected with fluorescence intensity signals by Fluorescence technology.Data from the assay component NVS_ENZ_hMMP2 was analyzed into 1 assay endpoint. This assay endpoint, NVS_ENZ_hMMP2, was analyzed in the positive analysis fitting direction relative to DMSO as the negative control and baseline of activity. Using a type of enzyme reporter, loss-of-signal activity can be used to understand changes in the enzymatic activity as they relate to the gene MMP2. Furthermore, this assay endpoint can be referred to as a primary readout, because this assay has produced multiple assay endpoints where this one serves a enzymatic activity function. To generalize the intended target to other relatable targets, this assay endpoint is annotated to the protease intended target family, where the subfamily is matrix metalloproteinase.
(§1) Binding assays used specific radioligands (tritiated, iodinated) with non-radioactive competitive displacement ligands in agonist or antagonist protocols (as indicated) and various reference compounds and inhibitors to titrate specific binding to receptors and transporters. Most enzyme assays (CYPs, kinases, phosphatases, proteases, HDACs) used recombinant protein and specific substrates (fluorescence mostly, some colorimetric and radioactive) and inhibitors, followed by a biochemical separation of substrate and product. All assays for the biochemical HTS were initially run in duplicate at a single concentration (10 uM for CYP450 assays and 25 uM for all others). […] Each assay was run with positive and negative controls, and concurrent controls on every plate. The follow-up (secondary) screen tested active chemical-pairs in concentration series, as well as a few additional assays not tested in the primary screen, some selected negative inactives, and several cases re-run in the concentration series for confirmatory purposes.

Sequence of human Matrix Metalloproteinase-2 (MMP2), MMP2 (gene 4313) (P08253 whole entry, looked up): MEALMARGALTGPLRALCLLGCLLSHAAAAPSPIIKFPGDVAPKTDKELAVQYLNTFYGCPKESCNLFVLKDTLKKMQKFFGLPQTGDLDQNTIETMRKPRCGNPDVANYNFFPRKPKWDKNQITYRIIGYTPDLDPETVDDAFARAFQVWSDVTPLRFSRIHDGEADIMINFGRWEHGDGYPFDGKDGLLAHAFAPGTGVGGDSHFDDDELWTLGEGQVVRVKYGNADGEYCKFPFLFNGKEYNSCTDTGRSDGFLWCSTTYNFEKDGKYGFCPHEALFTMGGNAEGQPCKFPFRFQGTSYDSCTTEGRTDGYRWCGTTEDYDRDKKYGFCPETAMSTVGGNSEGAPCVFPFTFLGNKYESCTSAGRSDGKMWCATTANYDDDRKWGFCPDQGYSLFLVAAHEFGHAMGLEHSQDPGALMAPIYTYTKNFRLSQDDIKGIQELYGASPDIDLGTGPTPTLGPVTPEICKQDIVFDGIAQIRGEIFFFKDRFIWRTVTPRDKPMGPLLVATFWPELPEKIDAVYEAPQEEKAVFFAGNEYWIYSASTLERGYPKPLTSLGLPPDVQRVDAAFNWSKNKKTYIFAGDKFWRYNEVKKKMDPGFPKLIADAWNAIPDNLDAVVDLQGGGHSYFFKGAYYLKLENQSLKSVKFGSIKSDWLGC

For `CSC(C)(C)C=NO`, which AC50 is on record?
Its AC50 is 7.52 µM (active).

Which outcome does the source give for `c1nc[nH]n1` here?
The outcome was “inactive”.

For `CCOc1ccc(C(C)(C)COCc2cccc(Oc3ccccc3)c2)cc1`, which AC50 is on record?
Its AC50 is 36 µM (active).

How did the outcome turn out when `CCOP(=S)(OCC)SCSCC` was run?
Its outcome is “inactive”.

For `CCC1(c2ccccc2)C(=O)N=C(O)NC1=O` (configuration not stated), which AC50 is on record?
Its AC50 is 15.4 µM (active).

For `CC(Cc1ccc(OCC(=O)O)cc1)NCC(O)c1csc(C(F)(F)F)n1` (configuration not stated), which AC50 is on record?
The AC50 was 2.3 µM (active).

Target: human Matrix Metalloproteinase-9 (MMP9), MMP9 (gene 4318) (UniProt P14780)
Assay: NVS_ENZ_hMMP9: NovaScreen (NVS) Enzymatic Assay for human Matrix Metalloproteinase-9 (MMP9) (AID 2283190);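 note: cell-free recombinant MMP9 protease activity read by fluorescent substrate signal; active means inhibition seen as loss of fluorescence signal versus DMSO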
In short: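 Cell-free fluorescence-intensity enzyme activity assay using extracted protein, read 1 h after dosing. Loss of signal versus DMSO baseline indicates inhibition; primary screen in duplicate at 25 uM, actives followed up in concentration series.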

Sequence of human Matrix Metalloproteinase-9 (MMP9), MMP9 (gene 4318) (P14780 whole entry, looked up): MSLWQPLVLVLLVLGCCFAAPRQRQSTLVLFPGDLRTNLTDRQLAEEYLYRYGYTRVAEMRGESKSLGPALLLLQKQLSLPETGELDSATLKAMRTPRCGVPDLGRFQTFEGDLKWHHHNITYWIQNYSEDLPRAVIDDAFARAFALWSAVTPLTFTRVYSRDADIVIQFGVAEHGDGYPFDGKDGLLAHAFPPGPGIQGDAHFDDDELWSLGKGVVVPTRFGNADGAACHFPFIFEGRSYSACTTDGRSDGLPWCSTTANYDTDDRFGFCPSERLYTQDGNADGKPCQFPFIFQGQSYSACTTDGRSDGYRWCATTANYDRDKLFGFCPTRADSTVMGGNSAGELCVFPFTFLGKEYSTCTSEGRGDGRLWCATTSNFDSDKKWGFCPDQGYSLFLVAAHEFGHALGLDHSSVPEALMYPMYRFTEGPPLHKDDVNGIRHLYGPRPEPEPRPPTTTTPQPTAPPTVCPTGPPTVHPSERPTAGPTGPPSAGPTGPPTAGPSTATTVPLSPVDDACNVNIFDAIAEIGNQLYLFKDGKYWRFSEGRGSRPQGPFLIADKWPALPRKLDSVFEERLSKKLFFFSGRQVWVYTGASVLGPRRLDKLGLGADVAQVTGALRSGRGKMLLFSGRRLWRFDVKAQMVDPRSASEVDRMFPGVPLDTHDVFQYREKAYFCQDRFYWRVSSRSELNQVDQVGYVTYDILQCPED

With `Nc1ccc(Cl)cc1` as the compound, how does the outcome read?
Its outcome is “inactive”.

Which AC50 does the source give for `COP(=O)(O)OC` here?
Its AC50 is 9.97 µM (active).

With `CCCCC(CC)COP(=O)(Oc1ccccc1)Oc1ccccc1` (configuration not stated) as the compound, how does the AC50 read?
The AC50 was 2.08 µM (active).

Which outcome does the source give for `CCC1(c2ccccc2)C(=O)N=C(O)NC1=O` (configuration not stated) here?
The outcome was “inactive”.

Which outcome does the source give for `CC(Cc1ccc(OCC(=O)O)cc1)NCC(O)c1csc(C(F)(F)F)n1` (configuration not stated) here?
The outcome was “inactive”.

For `Cc1c([N+](=O)[O-])cc2c(c1[N+](=O)[O-])C(C)(C)CC2(C)C`, which AC50 is on record?
Its AC50 is 7.49 µM (active).

For `O=P(OCC(Br)CBr)(OCC(Br)CBr)OCC(Br)CBr` (configuration not stated), which AC50 is on record?
Its AC50 is 4.32 µM (active).

Target: human Phosphodiesterase 10 (PDE10), PDE10A (gene 10846) (UniProt Q9Y233)
Assay: NVS_ENZ_hPDE10: NovaScreen (NVS) Enzymatic Assay for human Phosphodiesterase 10 (PDE10) (AID 2283195)
In short: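 Recombinant human PDE10 with fluorescent substrate, 1 h, product separated by electrophoretic mobility shift. Loss of enzyme activity fitted against DMSO; initial screen 25 uM in duplicate, actives run to 50 uM maximum.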

Sequence of human Phosphodiesterase 10 (PDE10), PDE10A (gene 10846) (Q9Y233 whole entry, looked up): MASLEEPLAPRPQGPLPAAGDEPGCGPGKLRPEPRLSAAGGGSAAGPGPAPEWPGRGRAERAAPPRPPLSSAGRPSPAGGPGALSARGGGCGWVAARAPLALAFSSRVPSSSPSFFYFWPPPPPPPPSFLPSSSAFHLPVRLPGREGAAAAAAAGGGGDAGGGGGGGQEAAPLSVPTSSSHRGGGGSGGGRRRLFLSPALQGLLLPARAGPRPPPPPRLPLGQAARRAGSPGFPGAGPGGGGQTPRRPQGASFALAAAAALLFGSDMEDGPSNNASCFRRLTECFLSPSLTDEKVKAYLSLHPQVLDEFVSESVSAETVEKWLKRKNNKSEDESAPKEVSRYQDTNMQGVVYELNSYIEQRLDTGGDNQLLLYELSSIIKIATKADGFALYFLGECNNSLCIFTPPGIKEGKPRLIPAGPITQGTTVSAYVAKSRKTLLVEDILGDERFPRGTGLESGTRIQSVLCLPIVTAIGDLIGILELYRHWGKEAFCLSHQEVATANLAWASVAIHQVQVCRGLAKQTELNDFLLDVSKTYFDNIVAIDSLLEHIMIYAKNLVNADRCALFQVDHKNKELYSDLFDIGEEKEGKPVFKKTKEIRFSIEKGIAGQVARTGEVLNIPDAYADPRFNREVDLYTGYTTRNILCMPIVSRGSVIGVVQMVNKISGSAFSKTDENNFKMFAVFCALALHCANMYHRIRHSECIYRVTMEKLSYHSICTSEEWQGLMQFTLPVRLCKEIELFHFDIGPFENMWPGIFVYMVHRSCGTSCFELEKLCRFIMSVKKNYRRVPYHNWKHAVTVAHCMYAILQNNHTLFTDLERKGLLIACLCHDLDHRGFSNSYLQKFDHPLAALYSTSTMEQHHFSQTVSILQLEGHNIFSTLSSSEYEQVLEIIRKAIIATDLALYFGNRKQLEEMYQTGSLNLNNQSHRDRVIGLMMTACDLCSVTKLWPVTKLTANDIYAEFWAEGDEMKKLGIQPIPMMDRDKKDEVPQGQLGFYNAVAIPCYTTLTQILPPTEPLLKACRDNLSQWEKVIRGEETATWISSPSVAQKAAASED

`N#C/C=C/c1ccccc1` was tested. Which outcome did it give?
Its outcome is “inactive”.

`Cc1cc(C)c(C(=O)P(=O)(c2ccccc2)c2ccccc2)c(C)c1` was tested. Which AC50 did it give?
Its AC50 is 0.687 µM (active).

How did the outcome turn out when `O=[N+]([O-])c1cc(Cl)ccc1Cl` was run?
Its outcome is “inactive”.

`CC(Cl)CN(C)C` (configuration not stated) was tested. Which outcome did it give?
Its outcome is “inactive”.

With `Cc1ccc2c(c1N)C(=O)c1ccccc1C2=O` as the compound, how does the AC50 read?
Its AC50 is 5.53 µM (active).

Target: human Phosphoinositide 3-kinase alpha (PI3Ka), PIK3CA (gene 5290) (UniProt P42336)
Assay: NVS_ENZ_hPI3Ka: NovaScreen (NVS) Enzymatic Assay for human Phosphoinositide 3-kinase alpha (PI3Ka) (AID 2283196)
In short: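 Enzyme activity as fluorescence after mobility-shift separation of substrate and product, 1 h reaction, recombinant human PI3Kα; concentration-response to 50 uM max for chemicals passing a 25 uM duplicate screen.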

Sequence of human Phosphoinositide 3-kinase alpha (PI3Ka), PIK3CA (gene 5290) (P42336 whole entry, looked up): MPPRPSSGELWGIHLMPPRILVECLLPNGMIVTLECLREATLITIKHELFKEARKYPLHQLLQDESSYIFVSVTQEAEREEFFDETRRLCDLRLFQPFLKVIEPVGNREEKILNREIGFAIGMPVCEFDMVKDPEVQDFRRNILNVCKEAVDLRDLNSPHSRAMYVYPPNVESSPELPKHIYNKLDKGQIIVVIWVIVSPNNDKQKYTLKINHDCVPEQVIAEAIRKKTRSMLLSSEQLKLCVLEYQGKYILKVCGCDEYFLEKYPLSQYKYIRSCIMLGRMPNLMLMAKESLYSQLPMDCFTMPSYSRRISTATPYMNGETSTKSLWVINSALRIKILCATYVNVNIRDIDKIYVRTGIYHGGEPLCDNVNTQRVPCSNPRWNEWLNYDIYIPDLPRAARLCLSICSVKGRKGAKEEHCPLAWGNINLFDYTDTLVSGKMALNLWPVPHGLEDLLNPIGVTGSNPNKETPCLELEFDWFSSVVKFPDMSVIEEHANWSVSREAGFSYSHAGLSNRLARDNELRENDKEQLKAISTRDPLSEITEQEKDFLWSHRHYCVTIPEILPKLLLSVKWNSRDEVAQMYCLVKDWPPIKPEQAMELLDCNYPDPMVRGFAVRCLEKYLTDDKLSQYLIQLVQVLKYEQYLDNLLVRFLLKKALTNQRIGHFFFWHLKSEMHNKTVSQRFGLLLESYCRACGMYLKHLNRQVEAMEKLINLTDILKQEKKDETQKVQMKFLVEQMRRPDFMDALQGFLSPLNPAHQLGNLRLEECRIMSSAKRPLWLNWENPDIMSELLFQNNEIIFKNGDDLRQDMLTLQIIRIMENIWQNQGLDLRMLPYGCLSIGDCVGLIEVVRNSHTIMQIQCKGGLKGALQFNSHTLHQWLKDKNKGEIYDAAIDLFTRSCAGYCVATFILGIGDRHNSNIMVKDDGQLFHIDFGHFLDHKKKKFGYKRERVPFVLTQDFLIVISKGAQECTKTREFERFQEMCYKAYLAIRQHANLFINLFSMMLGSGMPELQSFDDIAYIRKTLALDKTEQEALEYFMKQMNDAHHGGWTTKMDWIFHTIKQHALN

With `CCCCN(CCCC)N=O` as the compound, how does the outcome read?
Its outcome is “inactive”.

How did the outcome turn out when `CSC(C)(C)C=NO` was run?
Its outcome is “inactive”.

How did the outcome turn out when `Cc1ccc2c(c1N)C(=O)c1ccccc1C2=O` was run?
Its outcome is “inactive”.

Target: human Phosphatase and Tensin Homolog (PTEN), PTEN (gene 5728) (UniProt P60484)
Assay: NVS_ENZ_hPTEN: NovaScreen (NVS) Enzymatic Assay for human Phosphatase and Tensin Homolog (PTEN) (AID 2283203)
In short: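 Cell-free recombinant human PTEN with fluorescent substrate; product separated by electrophoretic mobility shift and read by fluorescence 1 h after dosing. Primary screen in duplicate at 25 uM, actives followed in concentration series versus DMSO.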

Sequence of human Phosphatase and Tensin Homolog (PTEN), PTEN (gene 5728) (P60484 whole entry, looked up): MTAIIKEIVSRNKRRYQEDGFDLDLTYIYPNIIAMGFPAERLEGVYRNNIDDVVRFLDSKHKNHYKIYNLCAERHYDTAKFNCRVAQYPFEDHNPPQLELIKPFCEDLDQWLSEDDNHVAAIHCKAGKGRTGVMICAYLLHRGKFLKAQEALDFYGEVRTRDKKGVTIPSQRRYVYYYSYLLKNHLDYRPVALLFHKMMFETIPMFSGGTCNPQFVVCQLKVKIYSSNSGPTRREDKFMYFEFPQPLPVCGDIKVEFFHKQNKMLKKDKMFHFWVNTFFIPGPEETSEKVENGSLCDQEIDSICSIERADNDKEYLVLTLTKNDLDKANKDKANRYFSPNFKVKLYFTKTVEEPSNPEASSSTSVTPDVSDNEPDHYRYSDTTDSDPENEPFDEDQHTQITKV

With `CC(C)(C)OOC(C)(C)C` as the compound, how does the outcome read?
Its outcome is “inactive”.

For `O=[N+]([O-])c1cc(Cl)ccc1Cl`, which outcome is on record?
Its outcome is “inactive”.

With `CC(Cl)CN(C)C` (configuration not stated) as the compound, how does the outcome read?
The outcome was “inactive”.

Target: human Protein Tyrosine Phosphatase Non-receptor Type 6 (PTPN6), PTPN6 (gene 5777) (UniProt P29350)
Assay: NVS_ENZ_hPTPN6: NovaScreen (NVS) Enzymatic Assay for human Protein Tyrosine Phosphatase Non-receptor Type 6 (PTPN6) (AID 2283210)
Protocol: NVS_ENZ_hPTPN6 is a biochemical, single-readout assay that uses extracted gene-proteins from SF9 in a cell-free assay. Measurements were taken 1.33 hours after chemical dosing in a 384-well plate.NVS_ENZ_hPTPN6 is one of one assay component(s) measured or calculated from the NVS_ENZ_hPTPN6 assay. It is designed to make measurements of enzyme activity, a form of enzyme reporter, as detected with fluorescence intensity signals by Fluorescence and electrophoretic mobility shift technology.Data from the assay component NVS_ENZ_hPTPN6 was analyzed into 1 assay endpoint. This assay endpoint, NVS_ENZ_hPTPN6, was analyzed in the positive analysis fitting direction relative to DMSO as the negative control and baseline of activity. Using a type of enzyme reporter, loss-of-signal activity can be used to understand changes in the enzymatic activity as they relate to the gene PTPN6. Furthermore, this assay endpoint can be referred to as a primary readout, because this assay has produced multiple assay endpoints where this one serves a enzymatic activity function. To generalize the intended target to other relatable targets, this assay endpoint is annotated to the phosphatase intended target family, where the subfamily is non-receptor tyrosine phosphatase.
as §1

Sequence of human Protein Tyrosine Phosphatase Non-receptor Type 6 (PTPN6), PTPN6 (gene 5777) (P29350 whole entry, looked up): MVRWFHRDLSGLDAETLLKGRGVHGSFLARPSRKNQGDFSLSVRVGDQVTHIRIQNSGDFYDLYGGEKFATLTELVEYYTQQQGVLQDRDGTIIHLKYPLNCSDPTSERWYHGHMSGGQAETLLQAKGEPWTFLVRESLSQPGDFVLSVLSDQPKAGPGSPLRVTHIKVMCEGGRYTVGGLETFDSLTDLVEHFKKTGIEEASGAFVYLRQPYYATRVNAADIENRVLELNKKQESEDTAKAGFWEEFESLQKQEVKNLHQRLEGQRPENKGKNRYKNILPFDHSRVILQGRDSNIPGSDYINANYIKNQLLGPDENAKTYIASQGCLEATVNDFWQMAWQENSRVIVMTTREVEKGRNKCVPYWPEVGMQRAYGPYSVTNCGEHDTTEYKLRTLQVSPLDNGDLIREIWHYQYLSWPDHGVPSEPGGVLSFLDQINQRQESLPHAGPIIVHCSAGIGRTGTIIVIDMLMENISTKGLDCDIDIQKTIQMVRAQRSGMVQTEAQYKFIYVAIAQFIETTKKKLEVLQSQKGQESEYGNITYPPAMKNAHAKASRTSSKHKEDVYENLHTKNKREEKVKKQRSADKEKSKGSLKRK

`c1nc[nH]n1` was tested. Which outcome did it give?
Its outcome is “inactive”.

For `CC(C)(C)OOC(C)(C)C`, which outcome is on record?
The outcome was “inactive”.

With `[N-]=[N+]=[N-]` as the compound, how does the outcome read?
The outcome was “inactive”.
